Common to all, as to assay: NCI-60 one-dose screen, 48 h (100 = growth as untreated, 0 = no growth, -100 = all killed)
What all share (conditions): 10 µM unless noted

Assay [1] deals with EKVX NSCLC.
For assay [2], the system named is SN12C renal.
The subject of assay [3] is UO-31 renal.
Assay [4] relates to TK-10 renal.
For assay [5], the system named is ACHN renal.
Assay [6] relates to CAKI-1 renal.
The subject of assay [7] is A498 renal.
Assay [8] relates to CCRF-CEM leukemia.
The test system of assay [9] is MOLT-4 leukemia.
Assay [10] concerns SR leukemia.

Compounds without any hit were thinned out: in the full panel of roughly 83,000, 20% have a hit.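 Single-dose data. Exposure time 48 hours. Values below 10 considered active.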 Unmarked numbers belong to inactive results. The source made the active and inactive calls.

Turning to `O=C(Nc1cccc2ccccc12)c1cc2c(cc1Br)OCO2`, the growth in assay [1] was 92.9%; in assay [2], 107%; in [3], 99.2%; in assay [4] it was 172%; in assay [5], 94.2%; in assay [6], 101%. Besides, the growth in assay [7] is 126%; in [8], 94.7%; in [9], 91.5%; in assay [10], 71.5%.

For `CC(NC(=O)C(C)Oc1ccc(Cl)cc1Cl)C(=O)O` (stereo not given), the growth in [1] was 95.8%; in [2], 73.3%; in assay [3], 78.1%; in assay [4], 125%; in [5] it was 109%; in [6], 101%. The growth in assay [7] is 113%; in assay [8], -9.97% (active); in assay [9], 139%; in assay [10] it was 137%.

In the case of `COc1ncc(-c2ccc3nccc(C#CCN4CCN(S(C)(=O)=O)CC4)c3c2)cc1NS(=O)(=O)c1ccc(F)cc1F`, the growth in [1] is 9.26% (active); in assay [2], 2.52% (active); in assay [3] it was 5.46% (active); in [4], 12%; in [5] it was 13.2%; in assay [6], 4.01% (active). For the same molecule, the growth in assay [7] is -52.9% (active); in assay [8] it was -7.81% (active); in assay [9], -21% (active); in assay [10] it was 1.58% (active).

For the molecule `Cc1c(C(N)=O)sc2ncn(CC(=O)Nc3ccc(Cl)cc3)c(=O)c12`, the growth in assay [1] was 104%; in [2], 112%; in [3] it was 160%; in [4] it was 128%; in assay [5], 108%; in assay [6], 40.6%. Also, the growth was 126% in [7], 121% in assay [8], 112% in [9] and 85% in assay [10].

For `N#Cc1c(N2CCOCC2)nc2sc3cc(Cl)ccc3n2c1=N`, the growth was 91.1% in assay [1]; 99.8% in [2]; 63.3% in assay [3]; 160% in assay [4]; 98.3% in assay [5]; 111% in assay [6]. The growth in assay [7] is 121%; in [8] it was 126%; in assay [9] it was 109%; in assay [10] it was 108%.

Turning to `CCn1c2c(c3ccccc31)SC1c3cccn3CCN1C2=S` (stereo not given), the growth in [1] was 107%; in assay [2] it was 98.3%; in assay [3], 84.9%; in [4] it was 89%; in assay [5], 99.1%; in [6], 88.3%. For the same molecule, the growth in assay [7] is 115%; in [8], 81.2%; in [9], 88.8%; in assay [10] it was 109%.

In the case of `O=C(CCc1nnc(Cn2cncn2)o1)c1nc2ccccc2[nH]1`, the growth in assay [1] is 116%; in assay [2], 92.6%; in assay [3] it was 92.4%; in [4] it was 108%; in assay [5], 113%; in assay [6] it was 102%. Also, the growth in assay [7] was 96%; in assay [8], 96.4%; in assay [9], 92.4%; in assay [10], 82%.

With `O=c1[nH]c(=O)n(C2CC(O)C(CO)O2)cc1C(F)(F)F` (stereo not given), the growth is 86.6% in [1]; 28.6% in assay [2]; 23.5% in assay [3]; 64.8% in assay [4]; 24.6% in [5]; 66.2% in assay [6]. Also, the growth was 42.3% in assay [7], -30.2% (active) in assay [8], 31.8% in [9] and -24.8% (active) in [10].

In the case of `S=C(Nc1ccc(C2=NCCN2)cc1)Nc1ccc(C2=NCCN2)cc1`, the growth in [1] was 91.9%; in assay [2], 98.9%; in assay [3] it was 83.4%; in assay [4] it was 100%; in [5], 99.2%; in assay [6], 93.9%. The growth in assay [7] is 101%; in assay [8], 104%; in assay [9], 93.6%; in assay [10] it was 90.4%.

With `CCN1C2=C(SC(=S)C1=C1SC(C(=O)OC)=C(C(=O)OC)S1)SC(=Nc1ccc(OC)cc1)C2=O`, the growth was 34.7% in [1]; -11.8% (active) in assay [2]; -73% (active) in assay [3]; 30.3% in assay [4]; -74.3% (active) in assay [5]; -38.4% (active) in assay [6]. The growth is 46% in [7], 4.67% (active) in assay [8], 13.2% in assay [9] and 19.2% in [10].

In the case of `CCC1=C(c2ccc(OC)cc2)C(C)(C)Oc2cc(O)c(CN3CCCC3)cc21`, the growth was 85.2% in assay [1]; 77.8% in assay [2]; 55.8% in [3]; 94.3% in [4]; 82.6% in [5]; 83.2% in assay [6]. Besides, the growth is 59.5% in [7], 69.2% in [8], 66.3% in assay [9] and 9.49% (active) in assay [10].

As to `Cc1cc(Cl)ccc1Nc1nc(C(F)(F)F)ccc1C(=O)NCC(=O)N/N=C/c1c(Cl)cccc1Cl`, the growth in assay [1] is 48%; in [2], 78.3%; in [3] it was 65.9%; in assay [4] it was 76.8%; in assay [5] it was 57.7%; in assay [6], 0.101% (active). Further, the growth in assay [7] is 83.3%; in assay [8], 19.5%; in assay [9] it was 50.8%; in assay [10], 42.2%.

For `O=C(C(=O)N1CCCCC1)c1ccc(OC2OC(CO)C(O)C(O)C2O)cc1` (stereo not given), the growth is 111% in [1]; 98.9% in assay [2]; 105% in assay [3]; 107% in assay [4]; 107% in [5]; 94.4% in [6]. The growth in assay [7] was 126%; in assay [8] it was 97.7%; in assay [9], 87.7%; in [10] it was 101%.

Consider `C=C(C[C@](O)(C(=O)/C=C/c1ccc(Cl)cc1)C(=O)OC)c1ccccc1`, for which the growth was 82.8% in [1]; 74.8% in [2]; 52.6% in assay [3]; 64.6% in assay [4]; 72.2% in assay [5]; 68.5% in assay [6]. The growth in [7] is 97.1%; in assay [8], 40.8%; in [9], 62.9%; in [10] it was 23.3%.

Source of the values: PubChem BioAssay (NCI).
